Screening data (PubChem)
SMN2 splice enh – qHTS Assay for Enhancers of SMN2 Splice Variant Expression | HEK293 SMN2-luciferase splicing reporter, luminescence, 30-36 h | Potency, µM (series often up to 46.1 µM), without a hit: at the top dose activity change, positive = activation, usual class: activators | 210,000 compounds, 2.8% hits | AID 1458, 2008; note: % of control where 0% means no effect; nearly all actives have a fitted effect of over 55% in size
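qHTS luciferase splicing reporter: luminescence rises when SMN2 exon 7 is included in transfected HEK293 cells. Compound exposure lasted 30-36 h at 37C, with 4.5 mM final sodium butyrate as control, followed by a ONE-Glo read.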
NPC1 promoter act – qHTS Assay for NPC1 Promoter Activators | Huh7 NPC1 promoter luciferase reporter, 24 h | Potency, µM (top dose mostly 9.22 µM), for the others: at the highest dose activation, hits mostly activators | 320,000 compounds, 2.4% hits; note: % of control where 0% means no effect; nearly all actives have a fitted effect of over 60% in size
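NPC1 promoter–luciferase Huh7 cells; 24 h compound; luminescence.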
FLuc modulator – qHTS profiling assay for firefly luciferase inhibitor/activator using purifed enzyme and Km concentrations of substrates (counterscreen for miR-21 project); AID 588342, 2011; purified FLuc, Km substrates, luminescence inhibition; Potency, µM (top dose mostly 57.5 µM), inactives show at the highest dose activity change, negative = inhibition, most hits filed as inhibitors; 360,000 compounds, 6.9% hits;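 note: plate controls were vehicle for no effect and reference inhibitor for full effect; nearly all actives have a fitted effect of over 55% in size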
Target sequence (P08659 whole entry, looked up): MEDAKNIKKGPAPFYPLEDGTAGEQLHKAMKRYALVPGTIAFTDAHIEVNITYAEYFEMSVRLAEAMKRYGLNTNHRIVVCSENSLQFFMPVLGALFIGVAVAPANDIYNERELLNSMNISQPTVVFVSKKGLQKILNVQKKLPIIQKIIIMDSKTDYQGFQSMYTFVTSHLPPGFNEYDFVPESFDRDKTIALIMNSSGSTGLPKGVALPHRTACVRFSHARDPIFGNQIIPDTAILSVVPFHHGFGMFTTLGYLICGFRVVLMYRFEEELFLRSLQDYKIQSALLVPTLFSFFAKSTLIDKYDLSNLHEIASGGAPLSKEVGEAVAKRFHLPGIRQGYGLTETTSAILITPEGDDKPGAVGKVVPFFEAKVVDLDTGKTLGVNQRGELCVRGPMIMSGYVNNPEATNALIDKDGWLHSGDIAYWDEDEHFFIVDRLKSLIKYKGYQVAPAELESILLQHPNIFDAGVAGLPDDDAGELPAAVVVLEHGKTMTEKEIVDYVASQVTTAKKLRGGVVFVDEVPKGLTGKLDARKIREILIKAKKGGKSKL
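Purified P. pyralis luciferase (10nM final) with 10uM D-luciferin and 10uM ATP (Km levels) in 50mM Tris acetate pH 7.5, 10mM Mg acetate, 0.01% Tween-20, 0.05% BSA; qHTS 6-point titration, ~60 µM downward; luminescence read.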
Rab9 promoter act – qHTS Assay for Rab9 Promoter Activators. Huh7 Rab9 promoter-luciferase reporter, luminescence, 24 h. Potency, µM (top dose mostly 9.22 µM), for inactives: at the highest dose activation, negative = inhibition, most hits filed as activators. 320,000 compounds, 2.8% hits. AID 485297, 2010; note: % of control where 0% means no effect; nearly all actives have a fitted effect of over 60% in size
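Luminescence from Amplite-detected luciferase (10 minutes, ambient) reports Rab9 promoter activation. Before that, stable Rab9-luciferase Huh7 cells (1500/well, reduced-serum OP-MEM I plus 10% FBS) were exposed to compound for 24 hours at 37C.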
ELG1 genotoxic – qHTS screen for small molecules that induce genotoxicity in human embryonic kidney (HEK293T) cells expressing luciferase-tagged ELG1. HEK293T ELG1-luciferase reporter, luminescence, 16 h. Potency, µM (titrated, usually from 46 µM), inactives show top-dose activity change, positive = activation, usual class: activators. 330,000 compounds, 1.3% hits; note: % of control where 0% means no effect; nearly all actives have a fitted effect of over 60% in size
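After overnight (16 hr) compound treatment at 37 °C, ELG1-luciferase HEK293T cells were lysed with ONE-Glo; luminescence quantified 30 min later at room temperature.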
* = called active by the depositor; ? = inconclusive; nt = no result given; [ ] = another dose, or the depositor's remark. An excerpt weighted towards active compounds, which were near 7.5% of everything screened. Calls come from the whole dose curve; as a rule, active = well fitted curve in the direction sought with a large enough effect; inconclusive = small, poorly fitted or top-dose-only effect, or another doubt; inactive = no such curve, though single readings can be large; an effect the other way counts as inactive or inconclusive. Potency is the fitted concentration of half-maximal effect.

SMILES	SMN2 splice enh	NPC1 promoter act	FLuc modulator	Rab9 promoter act	ELG1 genotoxic
CCN(CC)c1ccc(NC(=O)c2cccnc2)cc1	23%	nt	?	nt	nt
CCCn1c(SCC(=O)N2CC(=O)Nc3ccccc32)n[nH]c1=O	nt	nt	nt	nt	0%
Cc1cccc(C)c1NC(=O)c1csc2c1CCCC2	-4%	nt	-3%	nt	nt
COc1ccc(NCc2nc3ccccc3n2CCOc2ccccc2)cc1	?	?	13µM*	?	21µM*
COc1cccc(CN2CC(C(=O)NCCc3ccc(C)o3)CCC2=O)c1 (configuration not stated)	nt	-4%	-1%	-5%	5%
COC(=O)c1ccc(/C=N/NC(=O)c2cccc(F)c2)cc1	14µM*	2µM*	-66%	3.2µM*	?
COc1ccc(-c2nc(C)c(CCNC(=O)c3cccc(C)c3)s2)cc1OC	nt	nt	24µM*	nt	nt
Cc1ccccc1C(=O)Nc1cccc(N)c1	?	10%	?	2%	2%
CC(NC(=O)c1ccccc1)C(=O)OCC(=O)c1ccc(Br)cc1 (configuration not stated)	nt	-2%	-10%	17%	6%
O=c1c(-c2ccc3c(c2)OCCO3)coc2cc(OC3OC(CO)C(O)C(O)C3O)ccc12 (configuration not stated)	nt	0.56µM*	11µM*	0.5µM*	?
CCCC(=O)Nc1cc(C)cn(Cc2c(F)cccc2Cl)c1=O	nt	2%	-4%	10%	0%
CCCCn1nnc(NC(=O)c2ccc(-c3cccc(Cl)c3)o2)n1	-10%	14%	?	11%	0%
COc1cccc(C(=O)Nc2ccccc2N2CCCC2)c1	-18%	0%	3%	-6%	-1%
CCOC(=O)C1=CC[C@]2(C)c3c(c4ccccc4n3C)C(=O)C1N2C	nt	2%	-2%	-1%	-1%
CC(C)C1Oc2ccccc2C(=O)N(CC(=O)c2ccc3c(c2)OCCO3)C1=O (configuration not stated)	nt	1.1µM*	2.4µM*	1.4µM*	?
COc1ccc(CCNC(=O)c2ccc3c(c2)CCN3S(=O)(=O)c2ccc(C)cc2)cc1OC	-29%	nt	-2%	nt	nt
CCOc1ccc2nc3sc(C(=O)N4CCOCC4)c(N)c3cc2c1	1.3µM*	0.56µM*	1.5µM*	0.56µM*	2%
COC(=O)Cc1ccc(NC(=S)N2CCN(c3ccc(F)cc3)CC2)cc1	-46%	-2%	-1%	-11%	1%
CN(c1ccccc1)S(=O)(=O)c1nnc(NC(=O)c2ccccc2)s1	nt	nt	0.19µM*	nt	nt
CCCOC(=O)c1ccc(NC(=O)c2ccc(Br)o2)cc1	-1%	26%	17µM*	27%	?
O=C(c1ccccc1Cl)N1CCN(C(=O)C2CCCO2)CC1 (configuration not stated)	nt	-4%	1%	-1%	0%
COc1cc(/C=N/NC(=O)CCn2c3ccccc3c3ccccc32)ccc1O	-34%	-1%	-10%	1%	-15%
CCCCNc1sc(S(=O)(=O)CC)nc1S(=O)(=O)c1ccc(C)cc1	-4%	nt	-6%	nt	nt
CN(C)/C=N/c1c(C#N)cnn1-c1nc2ccccc2s1	-10%	0.11µM*	-8%	0.13µM*	13%
COc1ccc(C(=O)N/N=C/C(=O)c2ccccc2)cc1	nt	2.5µM*	1.5µM*	?	10µM*
SMILES	SMN2 splice enh	NPC1 promoter act	FLuc modulator	Rab9 promoter act	ELG1 genotoxic
COc1ccc(-c2nnc(NC(=O)c3c(OC)cccc3OC)s2)cc1	nt	4%	?	3%	-2%
CNC(=O)c1c(NC(=O)c2cccc(C)c2)sc2c1CCC2	nt	?	21µM*	?	?
NNC(=O)CN1CCCc2ccccc21	23%	-2%	12µM*	3%	?
COc1cccc(NC(=O)CN(C)C(=O)CNC(=O)c2sc3ccccc3c2Cl)c1	nt	19%	4.8µM*	25%	13%
Cc1ccc(NC(=O)Nc2cnc3ccccc3c2)cc1	13µM*	2.2µM*	?	1.3µM*	?
CCOc1ccccc1/C=C/c1cc(C(=O)O)c2ccccc2n1	nt	22%	13µM*	14%	10%
Cc1ccc(NC(=S)NNC(=O)Nc2ccccc2)cc1	13µM*	?	2.4µM*	3.2µM*	?
Cc1c(C)c2ccc(OCC(=O)Nc3ccccn3)c(C)c2oc1=O	nt	-34%	0.034µM*	-20%	?
Cc1ccc(S(=O)(=O)N(C)C)cc1NC(=O)COC(=O)CCC1CCCC1	nt	3%	-7%	-3%	5%
Brc1ccc(Nc2nc(-c3cccnc3)cs2)cc1	14µM*	0%	?	29%	?
O=C(CCc1nnc(C2CCCCC2)o1)N1CCN(C2CCCCC2)CC1	nt	0%	-3%	0%	0%
CN(C)c1ccc(/C=C2\N=C(C(C)(C)C)OC2=O)cc1	nt	1%	1.5µM*	-4%	0%
O=C1CCCc2nc(N3CCN(C(=O)c4ccco4)CC3)ncc21	nt	4µM*	27µM*	2.5µM*	21µM*
COc1ccccc1NC(=O)Nc1nc(-c2cccnc2)nc2ccccc12	-10%	nt	nt	nt	nt
Cc1cc(=O)oc(C)c1C(=O)OCC(=O)c1ccc2ccccc2c1	-21%	15%	3.4µM*	12%	1%
COC(=O)c1ccc(-c2noc(CN3C[C@H]4CC[C@H]3C4)n2)cc1	nt	?	21µM*	?	?
O=C(Nc1ccc2nc(-c3cccnc3)[nH]c2c1)c1ccccc1F	0%	1%	15µM*	8%	8%
Cc1ncc(CO)c(/C=N/NC(=O)c2cc3c(s2)CCCC3)c1O	-62%	-33%	?	-42%	16%
COc1ccc(NC(=O)CN2C(=O)NC(C)(c3ccccc3)C2=O)cc1Cl (configuration not stated)	nt	-1%	21µM*	-3%	2%
COc1ccc2c(C)c(CCC(=O)NCCc3ccccc3)c(=O)oc2c1	-15%	nt	-6%	nt	nt
O=C(Cn1cc(S(=O)(=O)Cc2cccc(Cl)c2)c2ccccc21)NCCc1ccccc1	nt	nt	-1%	nt	nt
Cn1c(=O)[nH]c(=O)c2c1nc(SCC(N)=O)n2Cc1cccc(Br)c1	nt	2%	1%	-8%	21µM*
Cc1ccccc1Cn1nnc2c(=O)[nH]c(C3CCN(C(=O)c4ccccc4)CC3)nc21	-4%	nt	0%	nt	nt
CC(/C=N/N1CCN(c2ccccc2)CC1)=C\c1ccco1	14µM*	2µM*	2.4µM*	?	?
